Source: PubChem BioAssay (EPA / NIEHS)
Some compounds were tested as several samples or in several runs, with calls that do not always agree. Active and inactive are the calls of the source. How the source made its calls: active means hit-call score of the fitted dose curve at least 0.9, where 1 is the maximum; inactive means score below 0.9.

Read-out: Bcl-2 (BID) gene, BID (gene 637)
Assay: LTEA_HepaRG_BID: Life Technologies and Expression Analysis (LTEA) Assay for Bcl-2 (BID) gene using HepaRG (AID 2283476)
Settings: mRNA level, 48 h; actives raise or lower the signal
Procedure, shortened: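 Duplicate 48 h treatments of HepaRG cells in serum-free induction medium spanned 100 uM downward in half-log steps, 0.5% DMSO. Transcript change quantified by qRT-PCR against three housekeeping genes, fitted up or down versus DMSO.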

Sequence of Caspase-3 (Homo sapiens) (P42574 whole entry, looked up): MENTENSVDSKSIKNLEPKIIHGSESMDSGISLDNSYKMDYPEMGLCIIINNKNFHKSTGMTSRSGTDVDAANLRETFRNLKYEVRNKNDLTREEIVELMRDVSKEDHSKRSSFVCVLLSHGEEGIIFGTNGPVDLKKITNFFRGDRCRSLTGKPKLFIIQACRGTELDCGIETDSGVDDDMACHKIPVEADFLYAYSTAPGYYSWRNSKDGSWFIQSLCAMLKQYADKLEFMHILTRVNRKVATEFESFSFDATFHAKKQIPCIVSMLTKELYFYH

SMILES | outcome | AC50
O=C(Nc1ccccc1)Nc1ccnc(Cl)c1 | inactive | –
O=C(O)c1nc(Cl)ccc1Cl | inactive | –
O=C(O)COc1nc(Cl)c(Cl)cc1Cl | inactive | –
CC(Oc1ccc(Cl)cc1Cl)C(=O)O (stereo unspecified) | inactive | –
CCCCNC(=O)OCC#CI | inactive | –
COc1ccc(C(c2ccc(OC)cc2)C(Cl)(Cl)Cl)cc1 | inactive | –
CCNc1nc(Cl)nc(NCC)n1 | inactive | –
C=CC1(C)OC(=O)N(c2cc(Cl)cc(Cl)c2)C1=O (stereo unspecified) | inactive | –
CCOC(=O)CC(SP(=S)(OC)OC)C(=O)OCC (stereo unspecified) | inactive | –
Fc1ccc(Oc2ccnc3cc(Cl)cc(Cl)c23)cc1 | inactive | –
OC(c1ccc(Cl)cc1)(c1cncnc1)c1ccccc1Cl (stereo unspecified) | inactive | –
N#CC(CCc1ccc(Cl)cc1)(Cn1cncn1)c1ccccc1 (stereo unspecified) | inactive | –
N#Cc1nn(-c2c(Cl)cc(C(F)(F)F)cc2Cl)c(N)c1S(=O)C(F)(F)F (stereo unspecified) | inactive | –
CC1COC(Cn2cncn2)(c2ccc(Oc3ccc(Cl)cc3)cc2Cl)O1 (stereo unspecified) | – | 12 µM (active)
COP(=S)(OC)Oc1nc(Cl)c(Cl)cc1Cl | inactive | –
CCCN(CCC)c1c([N+](=O)[O-])cc(S(N)(=O)=O)cc1[N+](=O)[O-] | inactive | –
COC(=O)C=C(C)OP(=O)(OC)OC | inactive | –
CS/C(C)=N/OC(=O)N(C)SN(C)C(=O)O/N=C(\C)SC | inactive | –
CCOP(=S)(OCC)SCn1c(=O)oc2cc(Cl)ccc21 | inactive | –
COC(=O)C(C)Oc1ccc(Oc2ccc(Cl)cc2Cl)cc1 (stereo unspecified) | inactive | –
CNC(=S)S | inactive | –
C=CCC1=C(C)C(OC(=O)C2C(C=C(C)C)C2(C)C)CC1=O (stereo unspecified) | inactive | –
CCc1nn(C)c(C(=O)NCc2ccc(C(C)(C)C)cc2)c1Cl | – | 50 µM (active)
C=CCC1=C(C)[C@@H](OC(=O)[C@@H]2[C@@H](C=C(C)C)C2(C)C)CC1=O | inactive | –
COc1nc(NC(C)C)nc(NC(C)C)n1 | inactive | –

Read-out: Caspase-3 (Homo sapiens) (UniProt P42574)
Assay: LTEA_HepaRG_CASP3: Life Technologies and Expression Analysis (LTEA) Assay for cysteine-aspartic acid protease (CASP3) using HepaRG (AID 2283477)
Settings: mRNA level, 48 h; actives raise or lower the signal
Procedure, shortened: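 HepaRG, 48 h exposure, 8 conc. (top 100 uM, half-log steps, duplicate), 0.5% DMSO vehicle; qRT-PCR of CASP3 transcript, housekeeping-normalised (ACTB/GAPDH/POLR2A); bidirectional curve fit vs DMSO baseline.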

SMILES | AC50 | outcome
O=C(Nc1ccccc1)Nc1ccnc(Cl)c1 | 69.9 µM (active) | –
O=C(O)c1nc(Cl)ccc1Cl | – | inactive
O=C(O)COc1nc(Cl)c(Cl)cc1Cl | – | inactive
CC(Oc1ccc(Cl)cc1Cl)C(=O)O (stereo unspecified) | – | inactive
CCCCNC(=O)OCC#CI | – | inactive
COc1ccc(C(c2ccc(OC)cc2)C(Cl)(Cl)Cl)cc1 | – | inactive
CCNc1nc(Cl)nc(NCC)n1 | – | inactive
C=CC1(C)OC(=O)N(c2cc(Cl)cc(Cl)c2)C1=O (stereo unspecified) | – | inactive
CCOC(=O)CC(SP(=S)(OC)OC)C(=O)OCC (stereo unspecified) | – | inactive
Fc1ccc(Oc2ccnc3cc(Cl)cc(Cl)c23)cc1 | – | inactive
OC(c1ccc(Cl)cc1)(c1cncnc1)c1ccccc1Cl (stereo unspecified) | – | inactive
N#CC(CCc1ccc(Cl)cc1)(Cn1cncn1)c1ccccc1 (stereo unspecified) | – | inactive
N#Cc1nn(-c2c(Cl)cc(C(F)(F)F)cc2Cl)c(N)c1S(=O)C(F)(F)F (stereo unspecified) | – | inactive
CC1COC(Cn2cncn2)(c2ccc(Oc3ccc(Cl)cc3)cc2Cl)O1 (stereo unspecified) | – | inactive
COP(=S)(OC)Oc1nc(Cl)c(Cl)cc1Cl | – | inactive
CCCN(CCC)c1c([N+](=O)[O-])cc(S(N)(=O)=O)cc1[N+](=O)[O-] | 79.2 µM (active) | inactive
COC(=O)C=C(C)OP(=O)(OC)OC | – | inactive
CS/C(C)=N/OC(=O)N(C)SN(C)C(=O)O/N=C(\C)SC | – | inactive
CCOP(=S)(OCC)SCn1c(=O)oc2cc(Cl)ccc21 | – | inactive
COC(=O)C(C)Oc1ccc(Oc2ccc(Cl)cc2Cl)cc1 (stereo unspecified) | – | inactive
CNC(=S)S | – | inactive
C=CCC1=C(C)C(OC(=O)C2C(C=C(C)C)C2(C)C)CC1=O (stereo unspecified) | – | inactive
CCc1nn(C)c(C(=O)NCc2ccc(C(C)(C)C)cc2)c1Cl | 16.1 µM (active) | –
C=CCC1=C(C)[C@@H](OC(=O)[C@@H]2[C@@H](C=C(C)C)C2(C)C)CC1=O | – | inactive
COc1nc(NC(C)C)nc(NC(C)C)n1 | – | inactive
